An excerpt weighted towards active compounds, which were near 0.44% of everything screened.
YopH PTP inh = YopH tyrosine phosphatase inhibitors, primary screen, biochemical, fluorescence Ex485/Em525 | YopH tyrosine phosphatase [Yersinia enterocolitica] | inhibition, % (no concentration beside the values) | hit rate 0.16% among 140,000 | AID 898, 2007; in the data active = inhibition above about 50%
RmlC RmlD mix = RmlC and RmlD coupled enzyme inhibitors, primary screen, biochemical, 384-well, compound mixtures, retest. RmlC/RmlD coupled enzyme inhibition, 384-well mixture HTS. inhibition, % at 5.5 µM. hit rate 0.39% among 110,000; in the data active = inhibition above about 30%, passing the limit was not always enough; inconclusive = no clear call, values can overlap the other calls
RmlCD artifact = counter-screen for RmlC/RmlD inhibitors: fluorescence artifact, dose response, artefact control, biochemical; shares compounds with RmlC RmlD mix; RmlC/RmlD assay fluorescence artifact counter-screen; calls only; hit rate 96% among 360; AID 1696, 2009; call rule not given here;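 also: compound alone with no enzyme and no substrates present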
Each line names hits and unclear results; the compound was inactive in the other large screens (follow-up assays come after a bar, where shown).

CCC[C@@H]1CCCO[C@@](C(=O)NCCN2CCOCC2)(C(F)(F)F)C1	none (no result: YopH PTP inh)
CC(=O)c1cc2cc(O)ccc2o1	RmlC RmlD mix 136 | RmlCD artifact active
CCOc1cccc(-c2csc(C3COc4ccccc4O3)n2)c1 (stereo not given)	none (no result: RmlC RmlD mix)
CC(=O)Nc1nonc1-c1nc2ccccc2n1CCC(C)C	none (no result: RmlC RmlD mix)
CCC(=O)Nc1cc(C(C)(C)C)ccc1C(C)=O	none (no result: RmlC RmlD mix)
COC(=O)CC(=O)CSc1nc(C)cc(C)c1C#N	RmlC RmlD mix 121 | RmlCD artifact active
CC(C)OC(=O)CC(=O)CSc1nc2c(cc1C#N)CCCCCC2	RmlC RmlD mix active | RmlCD artifact active
O=C(c1ccc(F)cc1)n1c(NCc2ccccc2)n[nH]c1=S	none (no result: YopH PTP inh, RmlC RmlD mix) | RmlCD artifact inactive
Nc1c(C(=O)NCCN2CCOCC2)c2nc3ccccc3nc2n1Cc1ccco1	RmlC RmlD mix 37 | RmlCD artifact active
O=C(O)CCC(=O)NC1CCCCCCC1	none
CCOC(=O)CC(=O)CSc1nc(-c2cccnc2)ccc1C#N	none (no result: RmlC RmlD mix) | RmlCD artifact active
CC1CCCN(Cc2c(O)ccc3c(=O)c(-c4nc5ccccc5s4)c(N)oc23)C1 (stereo not given)	none
CCOC(=O)c1sc(Nc2ccccc2)nc1C	none
Cc1cc(NCc2ccco2)n2ncnc2n1	none (no result: RmlC RmlD mix)
CCOC(=O)Cn1c(=S)[nH]c2c(oc3ccc(Cl)cc32)c1=O	none
CCOC(=O)CC(=O)CSc1nc(-c2cccnc2)cc(C)c1C#N	none
Cc1cc(C)c(C#N)c(SCC(=O)C(C)(C)C)n1	none
COCn1ccnc1C(O)(c1ccc(OC)cc1)c1ccc(OC)cc1	none (no result: RmlC RmlD mix)
CC(C)c1ccc(S(=O)(=O)/N=C2/C=C(Sc3ncn[nH]3)C(=O)c3ccccc32)cc1	YopH PTP inh 101 (no result: RmlC RmlD mix)
CCOc1ccc(C(=O)NCC(=O)OCc2ccc(F)cc2Cl)cc1	none (no result: RmlC RmlD mix)
CCN1CCN(Cc2c(O)c(Cl)cc3c(C)cc(=O)oc23)CC1	RmlC RmlD mix inconclusive
Cc1ccc(NC2=C/C(=N/S(=O)(=O)c3cccs3)c3ccccc3C2=O)cc1	none (no result: RmlC RmlD mix)
O=C(c1cc2nc(-c3ccco3)cc(C(F)(F)F)n2n1)N1CCN(Cc2ccccc2)CC1	none
COc1ccc(-c2csc(NC(C)c3nc4cc(Cl)c(Cl)cc4n3CCCO)n2)cc1 (stereo not given)	none (no result: YopH PTP inh)
CCCCCCc1cc2cc(-c3nnc(-c4ccccc4OC)o3)c(=O)oc2cc1O	RmlC RmlD mix 181 | RmlCD artifact active
Cc1cccc(OCc2nnc(SCc3cc(=O)n4cc(Br)ccc4n3)o2)c1	none (no result: YopH PTP inh)
O=C(NCc1ccco1)c1cc2ccc(O)cc2oc1=O	RmlC RmlD mix 86 | RmlCD artifact active
CCCCC1=CC2=CC(=O)C(C)(OC(=O)CC)C(=O)C2=CN1CCCCO (stereo not given)	none (no result: YopH PTP inh)
CCCCCCNC(=O)n1cc(F)c(=O)[nH]c1=O	none (no result: YopH PTP inh)
CN1C(=O)C(Cc2c[nH]c3ccccc23)C(=O)N(C)C1=O	none (no result: RmlC RmlD mix)
COC(=O)c1sc2nc(N3CCCCC3)c3c(c2c1N)CC(C)(C)N(C)C3	RmlC RmlD mix 37
O=C(NC1CC1)c1ccc2c(c1)C1C3CCC(C3)C1C(c1ccccc1)N2 (stereo not given)	none (no result: RmlC RmlD mix)
Fc1ccccc1NC(=S)N1CCN(c2ccccn2)CC1	none (no result: RmlC RmlD mix)
CCCN(CCC)C(=O)NC1CC(=O)N(c2ccc(OC)cc2)C1 (stereo not given)	none (no result: RmlC RmlD mix)
CC(C)CC(C(=O)Oc1ccc2c3c(c(=O)oc2c1)CCC3)N1C(=O)c2ccccc2C1=O (stereo not given)	none (no result: RmlC RmlD mix) | RmlCD artifact active
Cc1cc(NCCCN2CCOCC2)n2c(nc3ccccc32)c1C#N	RmlC RmlD mix 71 | RmlCD artifact active
N/C(=N\c1nc2c(c(=O)[nH]1)CCC2)Nc1ccccc1	none (no result: RmlC RmlD mix)
O=C(COC(=O)c1ccc([N+](=O)[O-])s1)Nc1ncc(C(F)(F)F)cc1Cl	none (no result: RmlC RmlD mix)

From PubChem
